From the supplement of paper PMC6555819

Each sequence was assayed on VDR:RXRa (NR concentration 270 nM, RXRa partner concentration 90 nM) (assay: PBM binding z-score (relative to random genomic background probes); higher = stronger binding; sequences stand for … in GC…GCGATTGACAGCGTAGAATGAAGG).
Description: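 Protein-binding microarray (Agilent 4x180K custom design, double-stranded 60-nt probes: 5' GC cap, 34-nt variable region, 24-nt constant primer region; full probe sequence given). Purified or IVT nuclear receptor:RXRα heterodimers (3:1 NR:RXRα, mostly 270:90 nM) or homodimers were incubated for 1 h in PBS with 2% milk and no ligand, then detected with Alexa488 antibodies. Fluorescence from o1-orientation probes (~5 replicates averaged) was converted to z-scores against 500 random hg19 background probes. Variable regions are seed direct-repeat (DR0–DR5) sites, all their single-nucleotide variants and half-site ablations.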

**Q.** Which PBM binding z-score does the source give for ATCGAAAGGTCGAGGTGAGTACAGAGAAAGGGAA here?
**A.** The PBM binding z-score was 4.25.

**Q.** Which PBM binding z-score does the source give for CCAAGCAGGCCAGGGTCACTCAAGCATTTCGCTT here?
**A.** The PBM binding z-score was 2.55.

**Q.** For TCTTGTAGATCTAAGGTTAAGAAAGCCGAAGCCT, which PBM binding z-score is on record?
**A.** Its PBM binding z-score is 0.651.

**Q.** How did the PBM binding z-score turn out when AATACACGGTCATCGTAGGCCAGAGTACGCACAG was run?
**A.** Its PBM binding z-score is 0.576.

**Q.** For CCGAGTAGGTTATGGGGCATGCAGGCAACGGTGA, which PBM binding z-score is on record?
**A.** Its PBM binding z-score is -0.196.

**Q.** With CGAACTAGGCCATTGACAGGACAGTGAATAGTAA as the sequence, how does the PBM binding z-score read?
**A.** Its PBM binding z-score is -0.259.

**Q.** Which PBM binding z-score does the source give for AATACAGGGTCATCGTAGGCCAGAGTCCGCACAG here?
**A.** The PBM binding z-score was 5.19.

**Q.** Which PBM binding z-score does the source give for GCATATAGGTGATACAAGGTGAAAGTCCGATTGT here?
**A.** The PBM binding z-score was 0.445.

**Q.** How did the PBM binding z-score turn out when CTCGAAAGGTCGTGCTGAGGTGAGTATACCAAAC was run?
**A.** The PBM binding z-score was 3.85.

**Q.** For CAGACTGGGGCAAGGTTACCATAACGCACAGCCA, which PBM binding z-score is on record?
**A.** The PBM binding z-score was 0.28.

**Q.** How did the PBM binding z-score turn out when ACTAGCAGGCCAAGTTTGGGCCACTCAAACAAAG was run?
**A.** The PBM binding z-score was -0.648.

**Q.** How did the PBM binding z-score turn out when CGAAGTAGGTCATTGACAGGACAGTGAATAGTAA was run?
**A.** Its PBM binding z-score is 2.62.

**Q.** For AGTCAAAGTTCATCTAGGCAACGTAAGATATGCT, which PBM binding z-score is on record?
**A.** Its PBM binding z-score is 4.9.

**Q.** TCCAGCAGGCCAGAGGGTCACTCAAGAGGTACGG was tested. Which PBM binding z-score did it give?
**A.** The PBM binding z-score was 1.34.

**Q.** Which PBM binding z-score does the source give for CCTACTGGTCCACGAAAGGTCATTGATTCAGTGA here?
**A.** The PBM binding z-score was 4.24.

**Q.** CGAACTAGGTCATTGACACGACAGTGAATAGTAA was tested. Which PBM binding z-score did it give?
**A.** The PBM binding z-score was 2.01.

**Q.** For CCTCCAAGGTCAGAGAGGTCAGTGAATGCCGAGT, which PBM binding z-score is on record?
**A.** Its PBM binding z-score is 7.22.

**Q.** TCTGCTAGGTAAGTTGGTCAGCTAACGAGCTGCC was tested. Which PBM binding z-score did it give?
**A.** Its PBM binding z-score is -0.464.

**Q.** How did the PBM binding z-score turn out when ATTGAAAGGTCGTGAGGTGAGTATACAGAAAGGC was run?
**A.** The PBM binding z-score was 3.71.

**Q.** How did the PBM binding z-score turn out when GCTGCTAGGTCAGGTTGGTCATCTAACGGGTACG was run?
**A.** The PBM binding z-score was 1.25.

**Q.** How did the PBM binding z-score turn out when ACAGACAGGTGATGAAGGTAACTCGGGCTATCAT was run?
**A.** Its PBM binding z-score is 0.101.

**Q.** For ATCGAAAGGGCGAAGGTGAGTATACCCACCCGAA, which PBM binding z-score is on record?
**A.** The PBM binding z-score was 0.347.

**Q.** With CCTTACGGGTCACTGACAGGTTAGAGCATTTGGA as the sequence, how does the PBM binding z-score read?
**A.** Its PBM binding z-score is 3.33.

**Q.** ACTTACGGGTCAACGAGGTTATAGAACGCGTATA was tested. Which PBM binding z-score did it give?
**A.** The PBM binding z-score was 7.78.

**Q.** How did the PBM binding z-score turn out when TCTTGTAGATCAACGGTTAAGAAAGCCGAAGCCT was run?
**A.** Its PBM binding z-score is 0.234.

**Q.** Which PBM binding z-score does the source give for TCATATAAGTAAAAGGTGAAAGTCGGTGTGGTAA here?
**A.** Its PBM binding z-score is 1.24.

**Q.** Which PBM binding z-score does the source give for GCATATAGGCAATACAAGGTGAAAGTCCGATTGT here?
**A.** Its PBM binding z-score is 0.0245.

**Q.** GCTTGTTGGTCAGTAAAAGGTCACACACCGGTCG was tested. Which PBM binding z-score did it give?
**A.** The PBM binding z-score was 3.86.

**Q.** How did the PBM binding z-score turn out when CGAACTAGGTCATGGACAGTGAATCTCCGCACGC was run?
**A.** Its PBM binding z-score is 1.64.

**Q.** Which PBM binding z-score does the source give for CTCGAAAGGTTGGTTGAGGTGAGTATACGGATAA here?
**A.** Its PBM binding z-score is 0.828.

**Q.** ACTCGGAGGCCAAAGGTCAGAGCTACGCCAGTGA was tested. Which PBM binding z-score did it give?
**A.** Its PBM binding z-score is 3.11.

**Q.** For CGAACTAGGTCATTGAAAGGACAGTGAATAGTAA, which PBM binding z-score is on record?
**A.** The PBM binding z-score was 2.36.

**Q.** GCAGACAGGTGAAAGGCAGGTAACTCAGGGTGGC was tested. Which PBM binding z-score did it give?
**A.** The PBM binding z-score was -0.303.

**Q.** For AGTCAAAGTTCATCTAGTTAACGTAAGATATGCT, which PBM binding z-score is on record?
**A.** Its PBM binding z-score is 4.86.

**Q.** How did the PBM binding z-score turn out when ACTATTAGTTGACTTAGGGCAACCCATACGACGC was run?
**A.** The PBM binding z-score was 0.512.

**Q.** Which PBM binding z-score does the source give for TCTTGTAGATCTAGCAGGTTAAGAAAGCCTGAGT here?
**A.** The PBM binding z-score was 0.391.

**Q.** With CCTCCTGGGCCACGAAAGGTCATTGATTCAGTGA as the sequence, how does the PBM binding z-score read?
**A.** Its PBM binding z-score is 4.04.

**Q.** With ACTAGCAGGCCAAGGGTCTCTCAAGATTAGTCCG as the sequence, how does the PBM binding z-score read?
**A.** The PBM binding z-score was -0.657.

**Q.** CCTGCTAGGTCATGGTCAGCTACTCTACAGTATG was tested. Which PBM binding z-score did it give?
**A.** Its PBM binding z-score is 1.46.

**Q.** How did the PBM binding z-score turn out when GGAACGAGGGCACAGTTGATAGCATCTGTCGACG was run?
**A.** Its PBM binding z-score is 0.453.
